Measured values published in the OligoGym collection.
Further: reference of the scale not given here.

The sequences below were run against PTPN7 (assay: pooled miR-30 sensor sort-seq; sequence = guide strand). Conditions: shRNA.
TTTGTCTGTCATAAATGCCAGC showed a sensor-assay potency score (higher = more potent) of -0.867. In the case of ATTGATGTAATCTCCGTCCTCC, the sensor-assay potency score (higher = more potent) was 0.571. TTCTCCTCGGGCTTTCAGCTGT gave a sensor-assay potency score (higher = more potent) of -0.819.

The sequences below were run against PTPRT in the same assay as above. Conditions: shRNA.
TATCTGATATTCATTGACCTGA showed a sensor-assay potency score (higher = more potent) of -0.134. TTGAGTCGCAATGTAGTGCCGA was tested, and the sensor-assay potency score (higher = more potent) was -0.352. For TTTGTGACCATGACGATGCTGG, the sensor-assay potency score (higher = more potent) was 0.113. TATCTTGTTTGTCTCTTCCAAA gave a sensor-assay potency score (higher = more potent) of -1.13. For TAAGTCATCTGCATCCTCGGTT, the sensor-assay potency score (higher = more potent) was 0.728. In the case of TTTGCTTTGAGGCACTTCCTTT, the sensor-assay potency score (higher = more potent) was -1.11. TTGGTCTTGATCTTGAGCCTAT gave a sensor-assay potency score (higher = more potent) of -0.529. For TAGTTGATCTCGTAGAGCGTGA, the sensor-assay potency score (higher = more potent) was -0.257. In the case of TAATCGAACACCAGCCTCCAGA, the sensor-assay potency score (higher = more potent) was -0.958. Work on TAGATTTTTTAACACAGCCATG yielded a sensor-assay potency score (higher = more potent) of -1.72. In the case of TAGTGTAGAGAATCGAGGCTGG, the sensor-assay potency score (higher = more potent) was 0.97. Sequence TATTGTAGTAGAGAGAACGGAA has a sensor-assay potency score (higher = more potent) of -0.217.
